# Source: PubChem BioAssay (National Center for Advancing Translational Sciences (NCATS))
# Only some compounds are listed: those with a hit (about 3.1% of all), similar ones and a draw of the others.
# Vif-A3G inh = qHTS for Inhibitors of Vif-A3G Interactions: qHTS; DNA dC->dU-editing enzyme APOBEC-3G (Homo sapiens), Q9HC16; HeLa A3G-eYFP + Vif (tagged APOBEC3G with the HIV-1 protein that degrades it), YFP fluorescence, overnight; Potency, µM (series often up to 46.1 µM), usual class: inhibitors; hit rate 0.076% among 410,000; AID 602310, 2012; also: nearly all actives have a fitted effect of over 60% in size
#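 Read-out is eYFP fluorescence (Ex 488/Em 500-530) from Vif-expressing HeLa A3G-eYFP cells; more signal means A3G escaped Vif-mediated degradation. Cells plated overnight, compound pinned in, incubated overnight at 37 deg C.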
# Vif-APOBEC3F blk = qHTS for Inhibitors of Vif-A3F Interactions: qHTS | hit rate 0.2% among 390,000 | HeLa A3F-eYFP + Vif (tagged APOBEC3F with the HIV-1 protein that degrades it), YFP fluorescence increase | Potency, µM (highest dose often 46.1 µM); also: nearly all actives have a fitted effect of over 65% in size
#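 Fluorescence increase (Ex 488/Em 500-530) after overnight compound treatment at 37 deg C flags inhibition of Vif-driven A3F-eYFP loss in stable HeLa A3F-eYFP/Vif cells seeded overnight beforehand.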
# VDR inhibitor = Inhibitors of the vitamin D receptor (VDR): qHTS. AID 504847, 2011. hit rate 0.93% among 400,000. VDR-SRC2-3 peptide fluorescence polarization, 2 h. Potency, µM, hits mostly inhibitors. Vitamin D3 receptor (Homo sapiens), P11473
#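 Fluorescence polarization assay of small-molecule disruption of VDR binding to coregulator peptide SRC2-3. Compounds and controls pin-transferred, then read after 2 h incubation at ambient room temperature.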
# TSHR antagonist = Antagonists of the Thyroid Stimulating Hormone Receptor: HTS campaign; TSHR-expressing cells, TSH-stimulated cAMP HTRF, 2 h; hits give low values; activity change, negative = inhibition, % at 11.5 µM; hit rate 0.2% among 330,000; AID 504810, 2011;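 active = activity change below a set negative limit, meaning inhibition stronger than a set level, cut at about -70% in these data; inconclusive = activity change between two set negative limits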
# Target sequence (P16473 whole entry, looked up): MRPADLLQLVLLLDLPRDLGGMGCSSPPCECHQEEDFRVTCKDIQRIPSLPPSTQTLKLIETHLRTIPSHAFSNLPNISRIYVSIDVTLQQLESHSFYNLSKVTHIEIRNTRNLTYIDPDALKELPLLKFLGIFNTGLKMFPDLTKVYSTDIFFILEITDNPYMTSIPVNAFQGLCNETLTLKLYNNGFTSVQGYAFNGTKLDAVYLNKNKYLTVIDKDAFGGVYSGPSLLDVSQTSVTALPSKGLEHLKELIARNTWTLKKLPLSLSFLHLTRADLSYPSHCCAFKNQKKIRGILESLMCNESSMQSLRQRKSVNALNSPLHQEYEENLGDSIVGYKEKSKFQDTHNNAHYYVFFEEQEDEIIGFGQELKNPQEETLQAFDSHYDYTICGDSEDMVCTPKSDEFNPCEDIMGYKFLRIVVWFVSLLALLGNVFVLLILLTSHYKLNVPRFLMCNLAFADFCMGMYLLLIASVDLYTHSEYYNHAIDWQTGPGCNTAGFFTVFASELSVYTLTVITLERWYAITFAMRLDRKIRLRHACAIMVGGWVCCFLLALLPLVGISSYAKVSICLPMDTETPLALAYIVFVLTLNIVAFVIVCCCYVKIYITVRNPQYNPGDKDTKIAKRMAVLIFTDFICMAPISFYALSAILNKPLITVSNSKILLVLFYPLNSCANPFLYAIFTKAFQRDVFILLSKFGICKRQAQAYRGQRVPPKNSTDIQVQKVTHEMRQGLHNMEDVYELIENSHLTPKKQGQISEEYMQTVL
#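 Read-out is FRET at 665 nm (cryptate excitation 337 nm) from a cryptate-tagged anti-cAMP antibody, competed by cell cAMP against cAMP-d2. Compounds are tested on freshly harvested TSHR cells challenged with 4nM TSH (EC80) for 2 hours at 37 deg C.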
# PLK1 PBD inh = qHTS for Inhibitors of PLK1-PDB (polo-like kinase 1 - polo-box domain): Primary Screen | Plk1 PBD binding of FITC phosphopeptide, fluorescence polarization | hit rate 2.8% among 360,000 | Serine/threonine-protein kinase PLK1 (Homo sapiens), P53350 | Potency, µM, actives largely listed as inhibitors; also: series mostly up to about 57 µM; nearly all actives have a fitted effect of over 65% in size
# TbPYK inh = qHTS of Trypanosoma Brucei Inhibitors: Confirmatory Assay for Cherry-picked Compounds; shares compounds with PLK1 PBD inh; Potency, µM (titrated, usually from 76.9 µM), usual class: inhibitors; hit rate 67% among 890; recombinant TbPYK, Kinase-Glo ATP luminescence; also: nearly all actives have a fitted effect of over 70% in size
# TbPYK ADP-Glo = qHTS of Trypanosoma Brucei Inhibitors: Orthogonal Assay for Cherry-picked Compounds. shares compounds with PLK1 PBD inh. recombinant TbPYK, ADP-Glo luminescence, 60 min. Potency, µM (series often up to 76.9 µM), usual class: inhibitors. hit rate 62% among 890. AID 720584, 2013; also: nearly all actives have a fitted effect of over 75% in size
# Numbers stand for hits; 0 = inactive; ? = inconclusive; - = no result shown. Unless noted, calls follow the shape of the dose curve; as a rule, active = well fitted curve in the direction sought with a large enough effect; inconclusive = small, poorly fitted or top-dose-only effect, or another doubt; inactive = no such curve, though single readings can be large; an effect the other way counts as inactive or inconclusive.
SMILES,Vif-A3G inh,Vif-APOBEC3F blk,VDR inhibitor,TSHR antagonist,PLK1 PBD inh,TbPYK inh,TbPYK ADP-Glo
Cc1cc(C(=O)COC(=O)c2ccccc2Br)c(C)n1CC1CCCO1 (stereo not given),0,0,0,0,0,-,-
CCOC(=O)C1=C(N)N(c2ccccc2)C(=O)C1,0,0,25µM,0,3µM,0,0
COc1ccc(C2=CC(=O)C[C@H](c3ccc(OC)c(OC)c3)C2)cn1,0,0,0,0,0,0,0
CC(C)CCOc1ccc(N)cc1,-,-,0,-,-,-,-
CCOC(=O)C(=Cc1cc(=O)c(OC)co1)C(=O)OCC,?,0,40µM,0,24µM,28µM,?
Cc1ccc(N2CSC3=C(C#N)C(c4cccs4)CC(=O)N3C2)cc1 (stereo not given),0,0,79µM,0,15µM,2.5µM,1.6µM
COCCN(C(=O)CCC(=O)Nc1nccs1)C(C(=O)NCCC(C)C)c1ccc(OC)cc1 (stereo not given),0,0,0,0,0,-,-
CCN1C(=O)/C(=C/C=C2\C=CN(CC)c3ccccc32)SC1=S,0,0,0,0,0,22µM,?
N#Cc1c(NC(NC(=O)c2ccco2)C(=O)c2ccccc2)sc2c1CCCC2 (stereo not given),0,0,0,0,0,?,3.5µM
COc1cc(N=c2ssnc2Cl)cc(OC)c1,0,0,20µM,0,1.7µM,4µM,5µM
CCn1c(C(=O)NCc2cccnc2)cc2sc(Cl)cc21,0,0,0,0,0,?,?
CC1=NN(c2ccccc2)C(=O)/C1=C/C=C/c1ccc(N(C)C)cc1,0,0,79µM,0,0,25µM,0
NCCCC(N)CC(=O)NCC1NC(=O)C(CO)NC(=O)C(N)CNC(=O)C(C2CCN=C(N)N2)NC(=O)/C(=C/NC(N)=O)NC1=O (stereo not given),-,-,0,-,-,-,-
Cc1csc(N=Nc2ccc(N(C)C)cc2)[n+]1[O-],0,0,-,-,0,18µM,0
Cc1ccc(CN(C)C(=O)c2ccccc2Oc2ccccc2)o1,0,0,?,0,0,20µM,25µM
CC1(C(=O)NCCC(F)(F)F)Cc2c(-c3cccc(C(N)=O)c3)ccnc2O1 (stereo not given),?,-,-,-,0,0,0
CC1CCN(C(=S)NC(=O)c2cccs2)CC1,0,0,0,0,0,?,14µM
Cc1[nH]c2ccccc2c1CC#N,0,0,0,0,0,-,-
C=C1CCC2C(C)(C)[C@H](O)CC[C@@]2(C)[C@@H]1COc1cc(=O)oc2ccccc12 (stereo not given in full),0,0,0,0,0,-,-
COc1cc(C(=O)Nc2sc3c(c2C#N)CCN(C(C)=O)C3)cc(OC)c1OC,?,0,0,0,0,-,-
NS(=O)(=O)c1ccc(N/N=C/c2ccccc2C(=O)O)c([N+](=O)[O-])c1,0,0,0,0,0,-,-
Cc1ccc(/C=C2\C(=O)Nc3ccccc32)o1,0,0,0,0,0,?,?
O=C(Nc1ccc2c(c1)ncn2-c1ccccc1)c1ccco1,0,0,0,0,?,14µM,4.5µM
CC(=O)OCC(NC(=O)C(COCc1ccccc1)NC(=O)OC(C)(C)C)C1OC(n2ccc(=O)[nH]c2=O)C(OC(C)=O)C1OC(C)=O (stereo not given),0,-,0,-,-,-,-
CC(C)Oc1ccc(CNC(=O)c2cnc3sc(N4CCCC4)nn3c2=O)cc1,0,0,0,-,-,-,-
SMILES,Vif-A3G inh,Vif-APOBEC3F blk,VDR inhibitor,TSHR antagonist,PLK1 PBD inh,TbPYK inh,TbPYK ADP-Glo
Cn1cccc1C(=O)C(=O)Nc1cc(Cl)cc(Cl)c1,0,0,?,0,3µM,0,0
CN1CCN(c2ncc3ncc(=O)n(CCC#N)c3n2)CC1,-,-,0,-,-,-,-
COCCn1c(=S)[nH]c2sc3c(c2c1=O)CCCC3,0,0,0,0,0,10µM,10µM
COc1ccc(S(=O)(=O)Nc2nnc(C(C)C)s2)cc1,0,0,0,0,?,-,-
c1ccc(-c2nc(-c3ccco3)cs2)nc1,?,0,?,0,?,0,0
O=C1CC(Sc2nnnn2-c2ccccc2)C(=O)N1c1cccc(Cl)c1 (stereo not given),0,-,0,0,?,28µM,32µM
COc1ccc([C@H]2CC(=O)C=C(c3ccc(F)nc3)C2)cc1OC,?,0,0,0,0,-,-
COC(=O)C/C=C/[C@@H](C)[C@@H](Cc1ccccc1Br)OC,-,-,0,-,-,-,-
Cc1ccc(NC(=O)CN2C(=O)S/C(=C/c3ccc(-c4cc(C(=O)O)ccc4C)o3)C2=O)cc1C,0,0,0,0,?,-,-
O=C(Cc1n[nH]c(=O)c2ccccc12)OCC(=O)c1ccc(F)cc1,0,0,0,0,0,-,-
O=S(=O)(Nc1cccnc1)c1cccc2ccccc12,0,-,0,-,-,-,-
COc1ccc(OC)c(NC(=O)CSc2ccc(-c3ccco3)nn2)c1,0,0,?,0,?,20µM,25µM
Cc1nc(NC(=O)c2ccco2)sc1C(=O)O,0,0,0,0,0,20µM,0
CCCCN(CCCC)C(=O)c1sc2nc(N3CCOCC3)c3c(c2c1N)CCCC3,0,0,?,0,30µM,1.6µM,3.2µM
O=[N+]([O-])c1ccc2c(c1)/C(=C/c1ccc(C=S)cc1)C=C2,0,-,-,-,-,-,-
N#CC1=C2SCN(c3ccc(F)cc3)CN2C(=O)CC1c1cccc(F)c1 (stereo not given),0,0,?,0,27µM,4µM,2µM
Clc1nssc1=Nc1ccc(Br)cc1,0,0,35µM,0,2.1µM,8.9µM,11µM
O=C(CSc1ccc2ccccc2c1)NCCc1ccc(O)c(O)c1,?,0,0,0,0,7.1µM,16µM
CC(=O)c1cccc(OCc2cc(C(=O)N(C)Cc3ccc(C)o3)no2)c1,0,0,?,0,0,14µM,35µM
COc1ccc(S(=O)(=O)N2CCCC(C(=O)Nc3cccnc3)C2)cc1Cl (stereo not given),0,0,0,0,2.7µM,0,0
CCN(CC)S(=O)(=O)c1ccc(NC(=O)CSc2nnc3c(n2)[nH]c2ccccc23)cc1,-,-,0,-,-,-,-
Nc1ccc(/C=C/C(=O)c2cccs2)cc1,0,?,0,0,0,-,-
CCOc1cc(/C=C2\SC(=N)N(c3nccs3)C2=O)ccc1OCCN1CCOCC1,0,0,0,0,0,?,?
